Only some compounds are listed: those with a hit (about 1% of all), similar ones and a draw of the others.
PrP 5UTR inh = inhibition of PrP 5' UTR reporter expression; 340,000 tested, 0.35% active; AID 488862; inhibition, % (concentration not given with the values); cell-based PrP 5' UTR mRNA reporter, plate reader; in the data active means inhibition above about 52%; further: 0 = median of the neutral control wells
PriA SSB inh = K. pneumoniae PriA-SSBct interaction inhibition; AlphaScreen SSBct-PriA binding, biotinylated peptide; inhibition, % at 33 µM; 430,000 tested, 0.6% active; in the data active means inhibition mostly above about 37%, no sharp cut-off; inactive means mostly below about 20%;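 further: plate controls were negative control peptide for no effect and reference peptide for full effect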
FadD28 FP inh = inhibitors of Mycobacterium tuberculosis FadD28 bisubstrate binding. FadD28 bisubstrate probe binding, fluorescence polarization. AID 588549. inhibition, % at 12.5 µM. 360,000 tested, 0.22% active; in the data active means inhibition above about 8.5%, passing the limit was not always enough
Mtb BioA inh = BioA (M. tuberculosis) enzyme inhibition | purified M. tuberculosis BioA enzyme, plate reader | 360,000 tested, 0.096% active | inhibition, % at 9.99 µM | AID 602481; in the data active means inhibition above about 40%
Mtb hypoxia rep = Mtb hypoxia fluorescent reporter inhibition. M. tuberculosis hypoxia-regulated fluorescent reporter, fluorescence. fluorescence inhibition, % (no concentration beside the values). 300,000 tested, 0.1% active. AID 1159583; in the data active means fluorescence inhibition mostly above about 23%, no sharp cut-off; inactive means mostly below about 17%
TcdB GH inh = inhibitors of Clostridioides difficile toxin B glycohydrolase; inhibition, % at 9.99 µM; P18177; 350,000 tested, 0.24% active; TcdB glycohydrolase enzymatic assay, plate reader; in the data active means inhibition above about 10%
* = called active by the depositor; nt = not tested or not shown.

SMILES | PrP 5UTR inh | PriA SSB inh | FadD28 FP inh | Mtb BioA inh | Mtb hypoxia rep | TcdB GH inh
O=C(Nc1ccc(N2CCOCC2)c(Cl)c1)c1ccc(Cl)cc1 | -23 | -16 | -1 | 3 | -1 | 22*
O=S(=O)(c1ccccc1)N1CCN(Cc2nnc(-c3ccccc3)o2)CC1 | nt | nt | -4 | -1 | nt | 10*
N#Cc1c(N(CCO)CCO)nc(N)c2c(N)nc3c(c12)CC(=O)N3CC1CCCO1 (stereo unspecified) | -22 | 31 | -1 | nt | 14 | 0
Cc1ccc(CNC(=O)CCc2c(C)nc3c(c(C)nn3-c3ccc(C)cc3)c2C)cc1 | -6 | -11 | 0 | 0 | 0 | 1
c1ccc(-c2nc(NC3CCCCC3)c3ccccc3n2)nc1 | nt | 57* | nt | nt | nt | nt
O=C(CSc1cccc2cccnc12)NN=Cc1cccnc1 | nt | 83* | nt | nt | 2 | nt
CCN(CC)CCN(C(=O)c1ccc(OC)c(OC)c1)c1nc2ccc(F)cc2s1 | nt | 2 | nt | nt | nt | nt
Cc1ccc(/C=N/NC(=O)c2cccc(S(=O)(=O)Nc3ccccc3Cl)c2)o1 | -20 | nt | 3 | 0 | nt | 12*
COc1ccc(-c2csc(NC(=O)COC(=O)c3ccco3)n2)cc1 | -94 | 0 | -4 | -2 | 13 | 7
Cn1nnnc1SCc1ccc(CSc2nnnn2C)cc1 | -16 | -10 | -1 | nt | -9 | 2
Cc1ccnc2c1ccc1cccnc12 | 26 | 103* | -3 | 1 | nt | 1
COc1cc2[nH]c(=S)n(Cc3cccs3)c(=O)c2cc1OC | -13 | -9 | 0 | 0 | 6 | 25*
Oc1ccccc1-c1cnc2cccnn12 | nt | nt | -1 | 1 | nt | 47*
Cc1cc2cc(CNC(=O)Nc3c[nH]c4ccccc34)ccc2[nH]1 | nt | 33* | nt | nt | nt | nt
COc1cccc(C(=O)Nc2cccc(-c3ccccc3)c2)c1 | -17 | -49 | -4 | 0 | 8 | 0
CCOC(=O)C1CCN(C(=O)c2cc3c(OC)c(OC)c(OC)cc3[nH]2)CC1 | -2 | 12 | 2 | -3 | 6 | -6
CCN1CCN(C(=O)c2cc3c(OC)c(OC)c(OC)cc3[nH]2)CC1 | -18 | 64* | -2 | -2 | 7 | 3
CCN(CC)S(=O)(=O)c1cc(NC(=O)C(=O)c2c(-c3ccccc3)cc3ccccn23)ccc1C | -16 | 13 | 0 | -1 | 0 | nt
O=C(CNc1cccc2ccccc12)NN=Cc1ccc(C(=O)O)cc1 | nt | 19 | nt | nt | 0 | nt
COc1ccc(CCn2c(NCc3ccco3)nc3c2c(=O)[nH]c(=O)n3C)cc1 | 2 | -14 | 0 | -8 | nt | nt
Cc1ccccc1-c1nc(C#N)c(N2CCCC(C)C2)o1 (stereo unspecified) | nt | 66* | nt | nt | nt | nt
O=C1/C(=C/C=C/c2ccco2)SC(=S)N1NS(=O)(=O)c1ccccc1 | -2 | -7 | 47* | -3 | 10 | -2
CC(=NNc1ccnc2cc(Cl)ccc12)c1ccc(N)cc1 | nt | 71* | nt | nt | 5 | nt
O=C(O)/C=C/C(=O)N1Cc2cc3ccccc3nc2C1 | -69 | -3 | -1 | 4 | 18 | 1
COc1ccc(OCc2nc(C#N)c(N3CCCC3)o2)cc1 | nt | 80* | nt | nt | nt | nt
SMILES | PrP 5UTR inh | PriA SSB inh | FadD28 FP inh | Mtb BioA inh | Mtb hypoxia rep | TcdB GH inh
COc1cc(O)ccc1C(=O)CCc1ccc(O)cc1 | -11 | -10 | -1 | 0 | -7 | 17*
CC(=O)c1c(N2CCN(C)CC2)[nH]c(-c2ccccc2)nc1=S | -6 | 46* | -5 | nt | nt | nt
Cc1ccccc1COc1ccc2oc(C)c(C(=O)O)c2c1 | -23 | -3 | 0 | nt | 14 | 12*
CC(=O)c1cccc(NC(=O)C(C)N2CCc3ccccc3C2)c1 (stereo unspecified) | 4 | -13 | -1 | 2 | 15 | 0
CC(=O)N(C)C[C@@H]1Oc2cc(/C=C/c3ccccc3)ccc2S(=O)(=O)N([C@H](C)CO)C[C@@H]1C | nt | nt | nt | 4 | nt | 13*
Oc1ccccc1Oc1ncc(Br)c(N2CCOCC2)n1 | -1 | -21 | -4 | 1 | 3 | nt
O=C(Nc1sc(-c2ccccc2)cc1C(=O)O)c1ccccc1 | -1 | 0 | 19* | 8 | -9 | 1
COc1ccc(OC)c2c(C)cc(N3CCCN(C)CC3)nc12 | -28 | 44* | -3 | 9 | 2 | nt
O=S1(=O)CCCCN1c1ccc(S(=O)(=O)N(Cc2ccccn2)Cc2ccco2)cc1 | nt | -8 | nt | nt | nt | nt
O=[N+]([O-])c1ccccc1NN=C1CC2CC=CC12 (stereo unspecified) | nt | 71* | nt | nt | 11 | nt
